# ± gives the standard deviation of the averaged measurements.
# Experiments:
# Assay in all cases: control-subtracted net OSN firing rate; higher = stronger neuronal activation
# Settings in all cases: odorant dilution (vol/vol): 1/100
# allyl isothiocyanate = compound: C=CCN=C=S [allyl isothiocyanate]
# Outline: (§1)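 Olfactory sensory neurons in palp or antennal sensilla of fed female flies aged 1–5 days were recorded by single sensillum recording. The flies were Scaptomyza species or D. melanogaster wild-type, mutant or at1 empty-neuron lines expressing Or42a homologs. Odorants diluted 1:100 vol/vol in mineral oil or dimethyl sulfoxide (20 μl on filter paper) were delivered as 1 s pulses into 16 ml/min filtered air, and spikes counted over 0.5 s starting 0.2 s after onset were background-subtracted, doubled and solvent-corrected. Values are replicate means.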
# isobutyl isothiocyanate = compound: CC(C)CN=C=S [isobutyl isothiocyanate]
# Outline: as §1
# sec-butyl isothiocyanate = compound: CCC(C)N=C=S [sec-butyl isothiocyanate]
# Outline: as §1
# cinnamaldehyde = compound: O=C/C=C/c1ccccc1 [cinnamaldehyde]
# Outline: as §1
# phenethyl isothiocyanate = compound: S=C=NCCc1ccccc1 [phenethyl isothiocyanate]
# Outline: as §1
# butyl isothiocyanate = compound: CCCCN=C=S [butyl isothiocyanate]
# Outline: as §1
Target,control-subtracted net OSN firing rate (allyl isothiocyanate) [spikes/s],control-subtracted net OSN firing rate (isobutyl isothiocyanate) [spikes/s],control-subtracted net OSN firing rate (sec-butyl isothiocyanate) [spikes/s],control-subtracted net OSN firing rate (cinnamaldehyde) [spikes/s],control-subtracted net OSN firing rate (phenethyl isothiocyanate) [spikes/s],control-subtracted net OSN firing rate (butyl isothiocyanate) [spikes/s]
S. hsui pb2a-like,-2 ± 4.7,2 ± 7.3,2 ± 4.7,2.67 ± 8.2,0.333 ± 5,–
S. flava pb1b-like,-21 ± 16,-26.3 ± 24,-2.33 ± 32,1.33 ± 17,3 ± 8.8,–
S. hsui pb1a-like,124 ± 17,10 ± 5.1,8.67 ± 7.3,12.7 ± 16,3.67 ± 8.9,–
"Or67dGal4, UAS-Dmel Or42a at1",94.3 ± 58,5.33 ± 7.7,4.33 ± 11,–,–,–
S. flava pb3a-like,6 ± 8.3,4.67 ± 6.8,0.333 ± 11,-2 ± 10,3.33 ± 9.1,–
"Or67dGal4, UAS-Sfla Or42a3 at1",127 ± 27,77.7 ± 25,29.4 ± 17,–,–,–
S. montana pb1b-like,-19 ± 14,-18 ± 11,-8.33 ± 9.7,4 ± 5.4,3.67 ± 2.9,-15 ± 6.8
Canton-S (D. melanogaster) pb1b,-8.93 ± 11,1.33 ± 9.2,-0.667 ± 9.4,2.67 ± 9.5,-4.44 ± 6.8,–
"Or67dGal4, UAS-Sfla Or42a4 at1",131 ± 22,87 ± 27,29.7 ± 21,–,–,–
S. flava pb3b-like,2 ± 14,-3.67 ± 24,-3.33 ± 16,4.33 ± 16,1.33 ± 4.3,–
"Or67dGal4, UAS-Sfla Or42a2 at1",39.7 ± 29,-2 ± 3.1,-1.71 ± 6.6,–,–,–
S. pallida pb1b-like,-11 ± 11,-8.67 ± 14,-1 ± 13,4.67 ± 8.6,-11 ± 11,–
S. montana pb2b-like,2 ± 4.2,3.67 ± 5.3,4.33 ± 6.2,6.67 ± 12,-4.33 ± 4.8,–
S. pallida pb2a-like,9 ± 9.5,5.33 ± 6.4,10.7 ± 9.5,6.67 ± 4.8,3.67 ± 4.6,–
S. hsui pb2b-like,0.667 ± 4.1,7 ± 8.2,5.33 ± 6.3,11 ± 9.8,-0.333 ± 6,–
S. montana pb2a-like,0.667 ± 4.1,1.67 ± 4.5,3 ± 10,13.7 ± 10,2.67 ± 4.3,–
Canton-S (D. melanogaster) pb3b,-3.33 ± 8.2,-1.5 ± 9.8,1.33 ± 7,-1.67 ± 8.6,0 ± 11,–
S. pallida pb3a-like,-6.33 ± 7,-5.67 ± 5.8,-5 ± 14,1 ± 8.3,-4.33 ± 8.1,–

Target,control-subtracted net OSN firing rate (allyl isothiocyanate) [spikes/s],control-subtracted net OSN firing rate (isobutyl isothiocyanate) [spikes/s],control-subtracted net OSN firing rate (sec-butyl isothiocyanate) [spikes/s],control-subtracted net OSN firing rate (cinnamaldehyde) [spikes/s],control-subtracted net OSN firing rate (phenethyl isothiocyanate) [spikes/s],control-subtracted net OSN firing rate (butyl isothiocyanate) [spikes/s]
S. pallida pb2b-like,2.33 ± 5.3,6 ± 4,8.33 ± 3.4,8.33 ± 7.4,4.33 ± 5.8,–
"Or67dGal4, UAS-Spal Or42a at1",201 ± 39,42.2 ± 14,22.8 ± 9.7,–,–,–
Canton-S (D. melanogaster) pb2a,1.69 ± 6.9,1.43 ± 7.3,5.43 ± 6.9,4.29 ± 8.4,0 ± 5,–
S. hsui pb3a-like,0 ± 12,-4.33 ± 7.9,-2 ± 10,6.33 ± 9.9,-4.67 ± 13,–
S. flava pb2b-like,-0.333 ± 12,-4.33 ± 14,-0.333 ± 6.4,-1.33 ± 7.1,4 ± 15,–
Canton-S (D. melanogaster) pb1a,134 ± 36,0.222 ± 8.7,3.56 ± 4.9,7.11 ± 7.2,2 ± 9.3,–
S. pallida pb1a-like,109 ± 21,26 ± 12,17.3 ± 13,19.3 ± 13,3 ± 4.3,–
S. hsui pb1b-like,-15 ± 6.4,-3.33 ± 8.7,4.33 ± 7.4,6 ± 16,-3 ± 7.1,–
S. montana pb1a-like,126 ± 16,110 ± 18,48.3 ± 20,17 ± 9,4.67 ± 7.9,–
Canton-S (D. melanogaster) pb2b,-1.54 ± 9,-0.286 ± 8.4,0.571 ± 8.4,5.14 ± 12,-1.14 ± 8.4,–
S. flava pb2a-like,-1.67 ± 6.9,0.667 ± 5.8,3 ± 7.8,0 ± 6.2,-0.667 ± 5.8,–
S. montana pb3b-like,3 ± 7.9,-0.667 ± 7.8,3.67 ± 6.9,-1.67 ± 8.2,-2.33 ± 8.7,–
S. montana pb3a-like,9.67 ± 6.5,5 ± 8.5,1 ± 7.9,-2.67 ± 16,2.33 ± 10,–
Canton-S (D. melanogaster) pb3a,7.56 ± 4.9,1.5 ± 6,3.67 ± 8,0 ± 8.4,1.17 ± 5.8,–
S. pallida pb3b-like,-5.67 ± 14,-4 ± 7.9,5.33 ± 17,-6.67 ± 18,-5.67 ± 15,–
S. hsui pb3b-like,-2.67 ± 4.5,-1.33 ± 3.9,-3 ± 1.7,2.67 ± 15,-3 ± 5.8,–
S. flava pb1a-like,123 ± 14,107 ± 32,30.3 ± 26,16.7 ± 17,-4 ± 3.8,–

# — the supplement of paper PMC11482750
